Experiment [1] is described as follows: ATG_CRE_CIS: Attagene CIS-FACTORIAL HepG2 Assay for human cAMP Responsive Element (CRE) binding protein 3 (AID 2282926). The following applies: HepG2 CRE cis-reporter, Attagene multiplexed mRNA; actives raise or lower the signal. In outline:
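Multiplexed transcription-unit reporters transfected into HepG2; 24 h dosing; RT-PCR/capillary electrophoresis fluorescence read-out; bidirectional fit vs DMSO.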

The target in experiment [2] is CCAAT/enhancer-binding protein beta (Homo sapiens) (UniProt P17676). The experiment is described as follows: ATG_C_EBP_CIS: Attagene CIS-FACTORIAL HepG2 Assay for human CCAAT/Enhancer Binding Protein (C/EBP) beta (AID 2282927). The following applies: HepG2 Attagene cis-factorial transcription factor reporter; actives raise or lower the signal. In a few lines:
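Transiently transfected HepG2 (MRTU library, endogenous TF-driven promoters); 24 h dosing; total RNA → oligo(dT) RT → PCR → 6-FAM primer extension → HpaI digest → CE; fit bidirectionally vs DMSO.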

A short description of experiment [3]: ATG_CMV_CIS: Attagene CIS-FACTORIAL HepG2 Assay for human CMV (Internal Marker) (AID 2282928).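 Further: endpoint acts as a background internal control marker rather than a target.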 The following applies: HepG2 CMV promoter reporter, transcription factor profiling; actives raise or lower the signal. In a few lines:
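Cell system: HepG2, transiently transfected multiple reporter units under cis promoters. Exposure: 24 h. Detection: RT-PCR, FAM labeling, HpaI digestion, capillary electrophoresis. Analysis: bidirectional, DMSO baseline.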

A short description of experiment [4]: ATG_DR4_LXR_CIS: Attagene CIS-FACTORIAL HepG2 Assay for human Liver X Receptor (LXR), DR4 submotif (AID 2282929). The following applies: HepG2 Attagene DR4 cis-reporter, mRNA transcription; actives raise or lower the signal. In a few lines: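 Endogenous factor activity at a DR4 cis-element is read as reporter mRNA in transiently transfected HepG2 cells. Exposure lasts 24 h; transcripts are amplified, fluorescently labelled and sized by capillary electrophoresis, with DMSO as baseline.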

In experiment [5] the target is Aryl hydrocarbon receptor (Homo sapiens) (UniProt P35869). The experiment is described as follows: ATG_Ahr_CIS: Attagene CIS-FACTORIAL HepG2 Assay for human Aryl Hydrocarbon Receptor (Ahr) (AID 2282930). The note with it: HepG2 AhR cis-factorial reporter transcription; actives raise or lower the signal. In a few lines: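 Read-out: reporter mRNA quantified by RT-PCR with fluorescent primer extension and capillary electrophoresis. Human HepG2 liver cells carried transfected cis-promoter reporter units and were exposed to chemical for 24 h; gain or loss fitted relative to DMSO.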

The nature of experiment [6]: ATG_AP_1_CIS: Attagene CIS-FACTORIAL HepG2 Assay for human Activator Protein 1 (AP-1) (AID 2282931). The note with it: HepG2 Attagene cis-factorial AP-1 reporter mRNA; actives raise or lower the signal. In outline: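 Fluorescence of labelled PCR fragments separated by capillary electrophoresis gives reporter mRNA levels. HepG2 with transfected cis-regulated reporter units, 24 h exposure; DMSO serves as baseline for bidirectional curve fits.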

Experiment [7] can be described thus: ATG_AP_2_CIS: Attagene CIS-FACTORIAL HepG2 Assay for human Activator Protein 2 (AP-2) (AID 2282932). The note with it: HepG2 AP-2 cis-reporter, Attagene transcription factor profiling; actives raise or lower the signal. In a few lines: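 Multiplexed mRNA reporter assay in HepG2: cis-regulated units report endogenous factor activity after 24 h treatment. Fluorescence from capillary electrophoresis of RT-PCR products gives the signal, with DMSO as baseline.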

Experiment [8] deals with Transcription factor E2F1 (Homo sapiens) (UniProt Q01094). As to the kind of experiment: ATG_E2F_CIS: Attagene CIS-FACTORIAL HepG2 Assay for human E2F Transcription Factor 1 (AID 2282935). The note with it: HepG2 Attagene cis-reporter, E2F reporter RNA transcripts; actives raise or lower the signal. In a few lines:
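Measures reporter transcript levels via RT-PCR with capillary electrophoresis detection in HepG2 cells harboring cis-regulated reporter units; 24 h post-dose; bidirectional curve fitting with DMSO as baseline.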

Experiment [9] is described as follows: ATG_E_Box_CIS: Attagene CIS-FACTORIAL HepG2 Assay for human Enhancer Box (E-box) (AID 2282936). The note with it: HepG2 E-box cis-reporter transcription, actives raise or lower the signal. In outline:
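First, HepG2 cells receive multiple cis-regulated reporter constructs by transient transfection. Next, chemicals are applied for 24 h. Finally, reporter mRNA is quantified via RT-PCR and capillary electrophoresis, with DMSO as baseline.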

The nature of experiment [10]: ATG_M_61_CIS: Attagene CIS-FACTORIAL HepG2 Assay for M61 Transcription Factor (Internal Marker) (AID 2282937). The note with it: HepG2 Attagene CIS-FACTORIAL M61 internal marker reporter; actives raise or lower the signal. In outline: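 This endpoint serves as an internal background control within a multiplexed HepG2 cis-reporter panel. Cells are exposed for 24 h; reporter mRNA is amplified, fluorescently labelled and sized by capillary electrophoresis, with DMSO as negative control.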

The nature of experiment [11]: ATG_EGR_CIS: Attagene CIS-FACTORIAL HepG2 Assay for human Early Growth Response 1 (EGR1) (AID 2282938). The note with it: HepG2 Attagene CIS-FACTORIAL EGR reporter mRNA; actives raise or lower the signal. In outline: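 HepG2, transient MRTU transfection (cis promoters), 24 h compound. RNA → RT (oligo-dT) → PCR → 6-FAM labelling → HpaI cut → CE fluorescence. Bidirectional fit, DMSO baseline.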

Experiment [12] can be described thus: ATG_M_19_CIS: Attagene CIS-FACTORIAL HepG2 Assay for M19 Transcription Factor (Internal Marker) (AID 2282939). The note with it: HepG2 Attagene CIS-FACTORIAL M19 internal marker reporter; actives raise or lower the signal. In a few lines: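 Internal marker readout, fitted in both directions against DMSO, from HepG2 cells carrying transfected cis-element reporter constructs; RT-PCR and capillary electrophoresis of reporter mRNA after 24 h exposure.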

Experiment [13] is described as follows: ATG_ERE_CIS: Attagene CIS-FACTORIAL HepG2 Assay for Estrogen Response Element (ERE) (AID 2282940). The note with it: HepG2 ERE cis-reporter, Attagene RNA transcript; actives raise or lower the signal. In a few lines:
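After 24 h compound treatment, RNA from transfected HepG2 cells was reverse-transcribed, reporter cDNA PCR-amplified, FAM-labelled, HpaI-cut and resolved by capillary electrophoresis. ERE-driven cis reporter transcripts reflect endogenous factors; gain or loss scored against DMSO.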

Experiment [14] is described as follows: ATG_Ets_CIS: Attagene CIS-FACTORIAL HepG2 Assay for human Erythroblast Transformation Specific (ETS) (AID 2282941). The note with it: HepG2 ETS cis-reporter transcription, actives raise or lower the signal. In outline: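 After transient cis-reporter transfection, HepG2 cells receive test chemical for 24 h. Reporter mRNA levels, measured by RT-PCR and capillary electrophoresis fluorescence, are analysed bidirectionally relative to the DMSO baseline.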

Experiment [15] deals with Hepatocyte nuclear factor 3-beta (Homo sapiens) (UniProt Q9Y261). The experiment is described as follows: ATG_FoxA2_CIS: Attagene CIS-FACTORIAL HepG2 Assay for human Forkhead box A2 (FOXA2) (AID 2282942). The following applies: HepG2 cis-reporter transcription factor activity, 24 h; actives raise or lower the signal. In outline:
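Cells: HepG2, transient multiplex reporter transfection. Exposure 24 h. Detection: reporter-specific RT-PCR, fluorescent labelling, restriction digest, capillary electrophoresis. Analysis: bidirectional curve fit, DMSO as negative control.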

Experiment [16] can be described thus: ATG_FoxO_CIS: Attagene CIS-FACTORIAL HepG2 Assay for human Forkhead box O (FoxO) (AID 2282943). The following applies: HepG2 Attagene cis-reporter, FoxO element, mRNA; actives raise or lower the signal. In a few lines: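 Read-out: fluorescence of 6-FAM-labelled reporter cDNA fragments resolved by capillary electrophoresis. Transiently transfected HepG2 cells were dosed for 24 h; activity fitted in both directions relative to DMSO controls.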

Experiment [17] can be described thus: ATG_GATA_CIS: Attagene CIS-FACTORIAL HepG2 Assay for human GATA Binding Protein (AID 2282944). The following applies: HepG2 GATA cis-element reporter, Attagene multiplex mRNA; actives raise or lower the signal. In a few lines:
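Reporter transcripts from a GATA cis-regulated unit, among multiplexed reporters in transfected HepG2 cells, were measured by RT-PCR with capillary electrophoresis after 24 h dosing. Induction or loss scored relative to DMSO.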

Experiment [18] in a line: ATG_GLI_CIS: Attagene CIS-FACTORIAL HepG2 Assay for human Zinc Finger Protein GLI1 (AID 2282945). The note with it: HepG2, Attagene cis-factorial reporter mRNA, GLI element; actives raise or lower the signal. In outline:
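Transiently transfected HepG2 cells report endogenous transcription factor activity via cis-element-driven reporter units. After 24 h compound exposure, reporter mRNA was measured by RT-PCR with capillary electrophoresis; bidirectional fitting against DMSO baseline.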

For experiment [19], the target named is Retinoic acid receptor alpha (Homo sapiens) (UniProt P10276). The experiment is described as follows: ATG_DR5_RAR_CIS: Attagene CIS-FACTORIAL HepG2 Assay for human Retinoic Acid Receptor Alpha (RARE), DR5 submotif (AID 2282934). The note with it: HepG2 Attagene cis-factorial RARE DR5 reporter, mRNA; actives raise or lower the signal. In a few lines:
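Read-out: DR5-driven reporter transcript measured by RT-PCR, 6-FAM primer extension, HpaI digest and capillary electrophoresis. Human HepG2 liver cells carry transiently transfected cis-element reporter constructs; dosing lasts 24 h. Gain or loss of signal fitted against DMSO baseline.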

Each structure is given as a SMILES string. Calls of active or inactive are those of the source. How the source made its calls: active means hit-call score of the fitted dose curve at least 0.9, where 1 is the maximum; inactive means score below 0.9.

Sequence of Transcription factor E2F1 (Homo sapiens) (Q01094 whole entry, looked up): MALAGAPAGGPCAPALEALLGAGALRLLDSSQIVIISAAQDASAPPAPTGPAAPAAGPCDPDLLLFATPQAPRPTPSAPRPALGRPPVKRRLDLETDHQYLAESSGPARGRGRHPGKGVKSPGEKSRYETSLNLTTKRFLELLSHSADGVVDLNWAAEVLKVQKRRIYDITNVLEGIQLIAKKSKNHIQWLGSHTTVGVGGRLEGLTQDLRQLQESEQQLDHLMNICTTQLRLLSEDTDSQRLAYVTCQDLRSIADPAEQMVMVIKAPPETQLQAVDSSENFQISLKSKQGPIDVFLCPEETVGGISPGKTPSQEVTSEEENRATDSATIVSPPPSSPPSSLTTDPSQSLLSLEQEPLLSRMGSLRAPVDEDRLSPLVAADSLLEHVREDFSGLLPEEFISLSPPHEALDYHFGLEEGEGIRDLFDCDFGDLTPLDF
Sequence of Hepatocyte nuclear factor 3-beta (Homo sapiens) (Q9Y261 whole entry, looked up): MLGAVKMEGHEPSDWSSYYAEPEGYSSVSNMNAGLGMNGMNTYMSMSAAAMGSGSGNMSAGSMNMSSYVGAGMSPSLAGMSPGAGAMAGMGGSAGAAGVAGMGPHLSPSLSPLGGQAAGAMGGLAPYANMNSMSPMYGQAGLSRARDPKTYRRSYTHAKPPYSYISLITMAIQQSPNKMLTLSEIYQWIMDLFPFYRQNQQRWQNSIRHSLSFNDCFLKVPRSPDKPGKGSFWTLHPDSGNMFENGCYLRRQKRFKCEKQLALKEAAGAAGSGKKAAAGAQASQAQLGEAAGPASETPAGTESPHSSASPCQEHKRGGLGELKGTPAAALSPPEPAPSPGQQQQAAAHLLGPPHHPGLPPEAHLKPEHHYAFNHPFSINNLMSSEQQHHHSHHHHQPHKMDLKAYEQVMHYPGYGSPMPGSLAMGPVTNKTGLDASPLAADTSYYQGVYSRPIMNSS
Sequence of Retinoic acid receptor alpha (Homo sapiens) (P10276 whole entry, looked up): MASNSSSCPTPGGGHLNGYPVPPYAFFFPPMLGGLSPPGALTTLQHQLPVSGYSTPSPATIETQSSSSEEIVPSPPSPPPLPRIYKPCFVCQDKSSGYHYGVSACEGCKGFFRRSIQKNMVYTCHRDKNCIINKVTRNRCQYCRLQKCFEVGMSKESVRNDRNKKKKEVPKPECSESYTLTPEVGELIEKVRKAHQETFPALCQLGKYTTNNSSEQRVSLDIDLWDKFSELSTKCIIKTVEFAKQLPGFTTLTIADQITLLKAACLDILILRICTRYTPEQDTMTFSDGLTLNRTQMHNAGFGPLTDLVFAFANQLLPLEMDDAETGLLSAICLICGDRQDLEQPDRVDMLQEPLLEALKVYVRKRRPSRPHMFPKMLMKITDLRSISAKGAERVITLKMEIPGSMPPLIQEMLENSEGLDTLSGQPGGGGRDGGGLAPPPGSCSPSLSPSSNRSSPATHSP
Sequence of CCAAT/enhancer-binding protein beta (Homo sapiens) (P17676 whole entry, looked up): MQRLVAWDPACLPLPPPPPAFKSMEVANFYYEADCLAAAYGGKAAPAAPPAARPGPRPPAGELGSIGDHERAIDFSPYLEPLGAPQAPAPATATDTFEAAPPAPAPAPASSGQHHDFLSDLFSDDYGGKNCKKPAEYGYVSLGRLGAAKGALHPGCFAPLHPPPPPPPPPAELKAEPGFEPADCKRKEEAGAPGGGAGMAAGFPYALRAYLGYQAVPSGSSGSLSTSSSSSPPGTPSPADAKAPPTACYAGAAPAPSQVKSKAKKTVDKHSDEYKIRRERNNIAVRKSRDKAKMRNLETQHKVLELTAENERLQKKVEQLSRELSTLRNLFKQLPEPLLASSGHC
Sequence of Aryl hydrocarbon receptor (Homo sapiens) (P35869 whole entry, looked up): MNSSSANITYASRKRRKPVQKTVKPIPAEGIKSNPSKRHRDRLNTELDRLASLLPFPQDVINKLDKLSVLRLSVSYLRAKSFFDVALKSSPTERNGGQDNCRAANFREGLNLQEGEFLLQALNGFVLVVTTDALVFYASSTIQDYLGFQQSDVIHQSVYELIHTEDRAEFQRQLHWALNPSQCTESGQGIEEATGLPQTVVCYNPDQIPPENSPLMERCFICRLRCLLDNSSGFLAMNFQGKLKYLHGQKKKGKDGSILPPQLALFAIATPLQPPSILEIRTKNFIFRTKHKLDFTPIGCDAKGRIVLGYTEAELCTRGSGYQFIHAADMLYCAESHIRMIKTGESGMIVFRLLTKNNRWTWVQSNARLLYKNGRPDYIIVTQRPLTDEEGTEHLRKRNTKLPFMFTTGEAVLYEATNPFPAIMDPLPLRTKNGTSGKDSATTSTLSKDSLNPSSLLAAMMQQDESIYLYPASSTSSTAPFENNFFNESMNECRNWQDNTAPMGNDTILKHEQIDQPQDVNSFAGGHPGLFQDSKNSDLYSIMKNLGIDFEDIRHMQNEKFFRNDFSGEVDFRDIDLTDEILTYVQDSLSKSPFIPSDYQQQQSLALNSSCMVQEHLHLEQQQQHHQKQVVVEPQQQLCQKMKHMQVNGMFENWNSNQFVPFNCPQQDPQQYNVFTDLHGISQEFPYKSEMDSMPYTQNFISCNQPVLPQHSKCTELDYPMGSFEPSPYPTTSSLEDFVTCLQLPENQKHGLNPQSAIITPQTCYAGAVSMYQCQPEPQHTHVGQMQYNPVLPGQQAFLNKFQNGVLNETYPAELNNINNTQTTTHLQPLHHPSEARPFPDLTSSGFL

Take `CCOc1ccc(C(C)(C)COCc2cccc(Oc3ccccc3)c2)cc1`: the call in experiment [1], in [2], in [3], in experiment [4], in experiment [5] and in experiment [6] was inactive. In addition, the compound was called inactive in experiment [7], in experiment [8], in [9], in experiment [10], in experiment [11] and in experiment [12]. The result in [13], in experiment [14], in experiment [15], in [16], in experiment [17] and in experiment [18] was inactive.
As to `CCCCOCCOP(=O)(OCCOCCCC)OCCOCCCC`, the compound was called inactive in experiment [1], in experiment [2], in experiment [3], in experiment [4], in experiment [6] and in [7]. Also, the compound was called inactive in experiment [19], in experiment [8], in [9], in experiment [11], in [12] and in experiment [13]. The compound was classed as inactive in experiment [14], in experiment [15], in experiment [16], in [17] and in experiment [18].
For the compound `c1cc2c3c(cccc3c1)CC2`, the compound was classed as inactive in [1], in experiment [2], in experiment [3], in experiment [4], in [5] and in experiment [6]. Further, the call in experiment [7], in experiment [19], in [8], in experiment [9], in [11] and in experiment [12] was inactive. The result in experiment [13], in [14], in [15], in [16], in [17] and in [18] was inactive.
Regarding `Oc1ccccc1Br`, the call in [1], in experiment [2], in experiment [3], in experiment [4], in experiment [5] and in experiment [6] was inactive. Also, the compound was called inactive in experiment [7], in experiment [19], in experiment [8], in [9], in [10] and in experiment [11]. The outcome in experiment [12], in [13], in experiment [14], in experiment [15], in [16] and in experiment [17] was inactive. In addition, in experiment [18], the call was inactive.
As for `O=C(O)CF`, the outcome in [1], in experiment [2], in experiment [3], in experiment [4], in experiment [5] and in [6] was inactive. Further, the outcome in experiment [7], in [8], in experiment [9], in experiment [10], in [11] and in [12] was inactive. In addition, the call in [13], in experiment [14], in [15], in experiment [16], in experiment [17] and in experiment [18] was inactive.
Take `Cc1ccc(N)cc1N`: the compound was called inactive in [1], in experiment [2], in experiment [3], in experiment [4], in experiment [6] and in experiment [7]. Besides, the compound was called inactive in experiment [8], in experiment [9], in experiment [11], in [12], in experiment [13] and in experiment [14]. Also, the compound was called inactive in [15], in experiment [16], in [17] and in experiment [18]. Moreover, in experiment [5], the half-maximal activity concentration (AC50) (as a rule, the midpoint of the concentration-response curve, whichever way the signal moves) is 5.24 µM (active).
Turning to `CC(O)C(F)(F)C(F)(F)F` (stereo not drawn), the outcome in [1], in experiment [2], in [3], in [4], in experiment [5] and in experiment [6] was inactive. Besides, the outcome in [7], in [19], in experiment [8], in experiment [9], in experiment [11] and in [12] was inactive. The call in experiment [13], in experiment [14], in experiment [15], in experiment [16], in experiment [17] and in experiment [18] was inactive.
With `O=c1ssc(Cl)c1Cl`, the AC50 in experiment [1] is 50.9 µM (active); in experiment [2], 53.4 µM (active); in experiment [4], 52.7 µM (active); in experiment [11], 60.3 µM (active); in experiment [14], 52.1 µM (active); in experiment [18], 59.1 µM (active). Also, the compound was classed as inactive in experiment [3], in experiment [5], in experiment [6], in experiment [7], in experiment [19] and in [8]. For the same compound, the outcome in experiment [9], in experiment [12], in experiment [13], in experiment [15], in experiment [16] and in experiment [17] was inactive.

The record behind these values is PubChem BioAssay (EPA / NIEHS).
